Most compounds without a hit are left out; they make up all but 1.5% or so of the library.
HIF act – HIF pathway transcriptional activation; U2OS HRE-luciferase reporter, luminescence; normalized: DMSO 0%, desferrioxamine 100%; activation, % at 7.5 µM (by protocol); hit rate 0.32% among 300,000; AID 1910;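 active = mean activation of at least 10% of the iron chelator positive control signal, with at least half of replicates also reaching 10%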
DYRK1A inh – Dyrk1A (rat) kinase inhibition. ADP-Glo luminescence, NFATc1 peptide. hit rate 0.43% among 310,000. AID 504441. inhibition, % at 12.5 µM; in the data active = inhibition above about 50%
PP5 inh – inhibitors of human protein phosphatase 5 (PP5). P53041. purified PP5c, OMFP substrate fluorescence. inhibition, % at 6.7 µM. hit rate 0.18% among 320,000. AID 1987;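 active = inhibition above the campaign's mean inhibition across all tested compounds plus 3 SD, cut at about 9.5% in these data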
Target sequence (P53041 whole entry, looked up): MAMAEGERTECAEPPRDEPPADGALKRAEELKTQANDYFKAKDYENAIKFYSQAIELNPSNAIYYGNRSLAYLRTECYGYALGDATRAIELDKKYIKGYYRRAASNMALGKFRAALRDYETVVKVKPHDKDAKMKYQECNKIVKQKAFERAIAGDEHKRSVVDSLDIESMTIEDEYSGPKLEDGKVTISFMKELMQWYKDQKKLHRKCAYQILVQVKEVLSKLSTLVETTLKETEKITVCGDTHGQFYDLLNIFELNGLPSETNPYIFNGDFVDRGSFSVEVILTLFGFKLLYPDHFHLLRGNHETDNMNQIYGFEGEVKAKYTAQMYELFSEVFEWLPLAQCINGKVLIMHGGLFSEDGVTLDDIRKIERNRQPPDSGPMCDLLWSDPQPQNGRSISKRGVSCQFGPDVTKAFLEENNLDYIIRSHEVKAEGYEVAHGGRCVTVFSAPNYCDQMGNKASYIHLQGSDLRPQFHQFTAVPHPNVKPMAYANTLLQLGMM
PP1 counter – counter-screen for PP5 inhibitors: inhibitors of human PP1-alpha; purified PP1alpha, OMFP fluorescence; hit rate 0.9% among 320,000; inhibition, % at 6.7 µM;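 active = inhibition above the mean inhibition of all tested compounds plus 3 SD, computed separately for each screening campaign, cut at about 15% in these data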
STK33 kinase inh – human STK33 kinase inhibition | Q9BYT3 | purified STK33, MBP phosphorylation, ADP-Glo luminescence | inhibition, % at 10 µM | hit rate 0.073% among 320,000 | AID 2661;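 active = inhibition at or above 25%, using the most active replicate where run in duplicate; inactive = inhibition below 25%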
PP1 confirm – human PP1 phosphatase inhibition, confirmation. AID 2358. shares compounds with PP1 counter. purified PP1alpha, OMFP substrate fluorescence. hit rate 52% among 1,900. inhibition, % at 6.7 µM;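 active = mean PP1 inhibition above a set limit taken from the earlier primary screen, cut at about 15% in these data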
PP5 inh counter – PP5 phosphatase inhibition, counter-screen for PP1 inhibitors; AID 2360; purified PP5c, OMFP fluorescence; inhibition, % at 6.7 µM; hit rate 4% among 1,900; shares compounds with PP1 counter;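 active = mean PP5 inhibition over triplicate wells above about 9.5% taken from the earlier PP1 screen, limit read from the data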
Large screens that a line does not name were inactive (follow-up assays come after a bar, where shown).

COc1ccc(Cn2c(=O)[nH]c3cc(C(=O)NCCc4ccc(S(N)(=O)=O)cc4)ccc3c2=O)cc1	none
C/C(=N\NC(=O)c1nnn(-c2nonc2N)c1CN(C)c1ccccc1)c1ccccn1	PP1 counter 19 | PP1 confirm 30 | PP5 inh counter inactive
CC/C(=C(\c1ccc(O)cc1)c1ccc(OCCN(C)C)cc1)c1ccccc1	none
CN(c1ccccc1)c1ncccn1	none (no result: DYRK1A inh)
O=C(COc1ccc(Cl)cc1Cl)N/N=C/c1ccc[nH]1	none
N#CCCOC1(C#CCN2CCCC2)CCCCC1	none (no result: DYRK1A inh)
CCN(CC)S(=O)(=O)c1cccc(N=NC2=C(O)CCCC2=O)c1	PP1 counter 57 | PP1 confirm inactive | PP5 inh counter inactive
COc1ccc(O)c(C(=O)c2cc(SCC(=O)O)c3nc4sc5c(c4c(=O)n3c2)CCCC5)c1	PP1 counter 29 | PP1 confirm 19 | PP5 inh counter inactive
CC(=O)Nc1sc(C)c(C)c1C(=O)OCC(=O)Nc1cccc(C)c1	none (no result: HIF act, DYRK1A inh, PP5 inh, PP1 counter)
O=C(O)CSc1cc(C(=O)c2ccccc2O)cn2c(=O)c3c(-c4ccccc4)csc3nc12	PP1 counter 20 | PP1 confirm 16 | PP5 inh counter inactive
O=C1c2cccc3c(Cl)ccc(c23)C(=O)N1O	PP1 counter 38 (no result: DYRK1A inh) | PP1 confirm 30 | PP5 inh counter inactive
COc1ccc(-c2c[n+]3c4n2CCCCC4=C(c2ccccc2)C3)cc1	PP1 counter 18 (no result: STK33 kinase inh) | PP1 confirm inactive | PP5 inh counter inactive
COc1ccc(NC(=O)COC(=O)CNC(=O)COc2ccccc2)cc1OC	none (no result: HIF act, PP5 inh, PP1 counter, STK33 kinase inh)
CC(C)Nc1nc(Cl)nc(NNC(=O)C(C)Oc2ccccc2)n1 (stereo not drawn)	none
Cc1sc2nc3c(SC(C)C(=O)O)cc(C(=O)c4ccccc4O)cn3c(=O)c2c1C (stereo not drawn)	none
Cc1ccc(C(=O)N2CCN(c3ccccc3)CC2)cc1C	PP1 counter 32 | PP1 confirm inactive | PP5 inh counter inactive
CN1CCc2nc3sc(C(=O)C45CC6CC(CC(C6)C4)C5)c(N)c3cc2C1	PP1 counter 29 (no result: HIF act) | PP1 confirm inactive | PP5 inh counter inactive
CC1(c2ccc(Cl)cc2)NC(=O)N(CC(=O)N2CCN(S(=O)(=O)c3ccccc3)CC2)C1=O (stereo not drawn)	none
O=C(/C=C/c1ccc(F)cc1)NC(=S)NNC(=O)[C@H]1C[C@@H]1c1ccccc1	PP1 counter 18 (no result: DYRK1A inh) | PP1 confirm inactive | PP5 inh counter inactive
CCOC(=O)c1sc2nc3c(SCC(=O)O)cc(C(=O)c4cc(F)ccc4O)cn3c(=O)c2c1C	PP1 counter 61 | PP1 confirm 48 | PP5 inh counter inactive
CSc1nnc(N2C(=O)C(O)=C(C(=O)c3ccc(C)o3)C2c2ccc(C)cc2)s1 (stereo not drawn)	PP1 counter 30 (no result: DYRK1A inh) | PP1 confirm 25 | PP5 inh counter inactive
COc1cnc(-c2ccccn2)nc1N(C)c1ccccc1	HIF act 114, PP1 counter 28 | PP1 confirm 28 | PP5 inh counter inactive
CC(C)COc1ccc(CSCCNC(=S)Nc2ccccc2)cc1	none
CCN1C(=O)c2cccc3c(Cl)ccc(c23)C1=O	none
CCc1ccc(N=Nc2ccc(O)c3[nH]cnc23)cc1	PP1 counter 21 (no result: HIF act) | PP1 confirm inactive | PP5 inh counter inactive
COc1ccc(S(=O)(=O)N2CCN(c3nc(-c4cccnc4)nc4ccccc34)CC2)cc1	PP1 counter 21 (no result: HIF act) | PP1 confirm 17 | PP5 inh counter inactive
c1ccc(-c2cnnc(-c3ccccn3)n2)cc1	none
CCC(C)(C)NC(=O)C(c1cccn1C)N(Cc1ccccc1)C(=O)Cn1nnc2ccccc21 (stereo not drawn)	none (no result: PP5 inh, PP1 counter, STK33 kinase inh)
COc1cccc(NC(=O)COC(=O)c2c(NC(C)=O)sc(C)c2C)c1	PP1 counter 18 (no result: HIF act, DYRK1A inh) | PP1 confirm 21 | PP5 inh counter inactive
COc1cnc(-c2ccccn2)nc1Oc1ccccc1	PP1 counter 23 | PP1 confirm 17 | PP5 inh counter inactive
